Rows were chosen to be rich in hits. Some 19% of all compounds tested hit in one or more screens of this group.
DT40 TDP1 CPT: qHTS for Inhibitors of human tyrosyl-DNA phosphodiesterase 1 (TDP1): qHTS in cells in presence of CPT | chicken DT40 Tdp1-/-;hTDP1 cells + 20 nM CPT, ATP luminescence, 48 h | AID 686979, 2013 | 420,000 tested, 12% active | Potency, µM (highest dose often 46.2 µM), without a hit: top-dose activity change, negative = growth inhibition, hits mostly inhibitors; note: potency is the fitted concentration of half-maximal effect; % is set by controls: 0 for no effect and ±100 for the full control effect; nearly all actives have a fitted effect of over 55% in size
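Chicken DT40 Tdp1-/- cells complemented with human TDP1, 400 cells/well, exposed to compounds plus 20 nM camptothecin for at least 48 h at 37 C; viability read as ATP content by CellTiter-Glo luminescence.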
TDP1 cell noCPT: qHTS for Inhibitors of human tyrosyl-DNA phosphodiesterase 1 (TDP1): qHTS in cells in absence of CPT. DT40 Tdp1-/- hTDP1 cells, no CPT, ATP luminescence, 48 h. Potency, µM (top dose mostly 46.2 µM), without a hit: at the top dose activity change, negative = growth inhibition, actives largely listed as inhibitors. 420,000 tested, 15% active; note: potency is the fitted concentration of half-maximal effect; % is set by controls: 0 for no effect and ±100 for the full control effect; nearly all actives have a fitted effect of over 55% in size
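DT40 Tdp1-/-;hTDP1 cells, no CPT (DMSO vehicle only), 400 cells/well; compounds pin-transferred; ≥48 hr, 37 °C; CellTiter-Glo 30 min RT dark, luminescence read.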
SW480 rerep: A quantitative high throughput screen for small molecules that induce DNA re-replication in SW480 colon adenocarcinoma cells. 340,000 tested, 1.8% active. Potency, µM (highest dose often 46.1 µM), without a hit: at the top dose re-replication activation, hits mostly activators. SW480 DNA re-replication, Hoechst DNA content imaging, 48 h; note: potency is the fitted concentration of half-maximal effect; % of control where 0% means no effect; nearly all actives have a fitted effect of over 55% in size
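DNA re-replication was detected as more nuclei of elevated Hoechst intensity after 48 hr exposure to compound (23 nL pinned per well of 250 cells).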
IL1B secr inh: qHTS for Inhibitors of Inflammasome Signaling: IL-1-beta AlphaLISA Primary Screen; THP-1 LPS/ATP IL-1B secretion, AlphaLISA, 16 h; hits give low values; activity change, % at 57.5 µM; 360,000 tested, 4.7% active; in the data active = activity change below about -50%; inconclusive = mostly about -30% to -49%; note: % is set by controls: 0 for no effect and ±100 for the full control effect
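THP-1 cells pretreated 1 hr with compounds (up to 57.5 uM final), then stimulated with LPS (250 ng/mL final) plus ATP (1.25 mM final); secreted IL-1B measured by AlphaLISA after 16 hr, decreased signal indicating inhibition.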
MCF10A rerep: A quantitative high throughput screen for small molecules that induce DNA re-replication in MCF 10a normal breast cells; MCF 10A DNA re-replication, Hoechst nuclear intensity, 48 h; 350,000 tested, 2.9% active; Potency, µM (doses to about 46.1 µM), inactives show at the top dose activity, positive = re-replication, usual class: activators; AID 624296, 2012; note: potency is the fitted concentration of half-maximal effect; % of control where 0% means no effect; nearly all actives have a fitted effect of over 50% in size
BCR signal inh: qHTS Assay to Find Inhibitors of Chronic Active B-Cell Receptor Signaling; AID 493014, 2011; 340,000 tested, 0.05% active; ABC-DLBCL IkBa-CBG/CBR reporter, luminescence ratio, 4 h; Potency, µM (highest dose often 46.1 µM), for inactives: at the top dose activity change, negative = inhibition, hits mostly inhibitors; active = well fitted inhibition curve with a large enough effect in the signal ratio, with a control signal flat, not every such curve was filed as active; inconclusive = small, poorly fitted or top-dose-only effect, or effect the other way, or a change in a side signal; the % refers to the signal ratio;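 note: potency is the fitted concentration of half-maximal effect; plate controls were basal doxycycline-induced cells for no effect and cells given 10 µM MG132 for full effect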
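TMD8 ABC-DLBCL cells carrying doxycycline-inducible green luciferase fused to IkappaBalpha plus unfused red luciferase were exposed to compounds (up to 46 uM) for 4 hrs at 37C. Activity came from the overlap-corrected green/red luminescence ratio.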
Starred values were filed as active, the others as inactive; ? = inconclusive; . = not tested or not shown; ! = not active in a repeat; [ ] = dose if it differs, or a comment. Unless noted, calls come from the whole dose curve; as a rule, active = well fitted curve in the direction sought with a large enough effect; inconclusive = small, poorly fitted or top-dose-only effect, or another doubt; inactive = no such curve, though single readings can be large; an effect the other way counts as inactive or inconclusive.

SMILES	DT40 TDP1 CPT	TDP1 cell noCPT	SW480 rerep	IL1B secr inh	MCF10A rerep	BCR signal inh
COc1cc(-c2nnn(Cc3ccccc3C)n2)cc(OC)c1OC	?	20.6µM*	3.3%	-5.9	-7.6%	-4.3%
CCc1nc2c(OCc3ccc(C#N)cc3)cccn2c1N(C)C(=O)c1cccs1	-12.6%	-20.6%	.	-19.0	.	.
Cc1ccc(OC(=O)CCC(=O)Nc2ccc(C(N)=O)cc2)cc1	28.1%	-16.2%	-77.4%	-4.0	-0.5%	.
COc1ccccc1Cc1c(-c2cccc(Cl)c2)nc2ccc(C)cn12	18.4µM*	14.6µM*	.	0.0	.	.
COc1ccc(C2=NN(C(=O)CSc3nc4ccccc4s3)C(c3ccc(F)cc3)C2)cc1 (stereo not drawn)	20.6µM*	?	6.3%	-6.2	2.6%	?
COc1cc(OC)c(NC(=O)Nc2ccccc2OCc2cc(=O)n3cc(C)ccc3n2)cc1Cl	8.2µM*	9.2µM*	.	.	.	.
O=C1NC[C@@H](Cc2cccc3ccccc23)N(CCc2cc(C(F)(F)F)cc(C(F)(F)F)c2)C1=O	-4.6%	?	-0.5%	-50.7*	?	?
CC1CCc2ccccc2N1CC(=O)Nc1cccc(S(=O)(=O)N2CCCC2)c1 (stereo not drawn)	16.4µM*	18.4µM*	?	-25.5	?	4.0%
CC[C@H](C)C(=O)O[C@H]1CCC=C2C=C[C@H](C)[C@H](CC[C@@H]3C[C@@H](O)CC(=O)O3)[C@H]21	?	14.6µM*!	?	4.7	-15.1%	?
CCc1nc(N2CCCC2C(=O)O)c2oc3ccccc3c2n1 (stereo not drawn)	-4.6%	3.4%	-10.4%	12.9	-0.9%	3.7%
FC(F)(F)c1ccccc1Cc1c(-c2cccc(Cl)c2)nc2c3ccccc3ccn12	?	20.6µM*	.	15.9	.	.
Cc1ccc(-c2nn(-c3cccc(F)c3)cc2CNCc2cccnc2)o1	?	?	-0.1%	?	12.8%	9.1%
CC(=O)Nc1ccccc1OC(C)C(=O)N1CC(C)CC(C)C1 (stereo not drawn)	?	20.6µM*	-6.3%	7.3	3.3%	7.5%
Cc1ccc(S(=O)(=O)N2CCOCC2)cc1NC(=O)COC(=O)c1cncc(Br)c1	-15.1%	19.9%	7.8%	-16.8	4.2%	-7.4%
CCC1CN(C(=O)N2CCC(C(=O)Nc3cc(C)ccc3C)CC2)c2ccccc2O1 (stereo not drawn)	13µM*	13µM*	.	.	.	.
O=C1CCCN1CC(O)CS(=O)(=O)c1ccccc1 (stereo not drawn)	-11.7%	-4.7%	-12.8%	14.6	-3.1%	-1.4%
O=C(Nc1ccccc1)Oc1cccc(Br)c1	0.6%	-23.2%	-6.3%	4.7	1.8%	?
CCN1CCN(c2cc3c(cc2F)c(=O)c(C(=O)O)cn3C2CC2)CC1	?	?	0.7%	23.3	5.6%	19.4%
Cc1cccc(CSc2nc3ccccc3c(=O)n2C)c1	?	18.4µM*	3.7%	39.7	7.8%	?
CCC1C(=O)NCCN1Cc1ccc2c(c1)CN(Cc1cccn1-c1ccc(Cl)cn1)CCO2 (stereo not drawn)	8.3%[9.04 µM]	?	.	.	.	.
CN(C)c1ccc(N/C=C/C(=O)C(C)(C)C)cc1	18.4µM*	?	?	-97.5*	?	4.5%
Cn1nnnc1Sc1ncnc2scc(-c3cccc(S(C)(=O)=O)c3)c12	.	.	10.4%	.	4.61µM*	-5.0%
Cc1c(C(=O)NCC(C)(C)CN(C)C)cnn1-c1nccc(-c2ccccc2F)n1	8.6%	-2.6%	.	.	.	.
COc1cccc(NC(=O)C2(C)CCN2C(=O)Cc2ccc(-c3ccccc3)cc2)c1 (stereo not drawn)	?	14.6µM*	.	-12.5	.	.
CCOc1ccccc1NC(=S)NCCCn1ccnc1	0.4%	0.8%	?	6.0	0.581µM*	3.6%
SMILES	DT40 TDP1 CPT	TDP1 cell noCPT	SW480 rerep	IL1B secr inh	MCF10A rerep	BCR signal inh
O=C(CN1CC(=O)Nc2ccccc21)NCCc1ccc(Cl)cc1Cl	-23.9%	-27.1%	10.6%	-101.9*	16.3%	17.7%
Cc1nc(CS(=O)c2ccc(Cl)cc2)cc(NCc2ccc(Cl)cc2Cl)n1 (stereo not drawn)	14.6µM*	20.6µM*	-6.8%	-76.9*	?	5.2%
CCOC(=O)c1c(NC(=O)C2C3C=CC(C3)C2(C)C(=O)O)sc2c1CCCC2 (stereo not drawn)	13µM*	18.4µM*	1.0%	15.8	?	?
Cc1ccc(NC(=O)CCN2C(=O)NC(C)(C)C2=O)cc1F	1.9%	-0.7%	?	-0.1	-14.5%	6.1%
COc1ccc(-c2oc3ncn4nc(COc5ccc(Cl)cc5)nc4c3c2-c2ccc(OC)cc2)cc1	-24.8%	-27.1%	.	.	.	.
Cc1ccc(CN2CC(C(=O)NCCC3=CCCCC3)CC2=O)cc1 (stereo not drawn)	-5.8%	12.2%	8.6%	-2.3	11.1%	7.8%
CS(=O)(=O)N1CCN(c2ccnc3cc(Cl)ccc23)CC1	-16.4%	?	-0.9%	-8.9	-4.0%	-0.4%
Cc1ccc(C(=O)N/C(=C\c2cn(C)c3ccccc23)C(=O)NCCN2CCOCC2)cc1	27.3%	-8.7%	-20.1%	-5.3	-27.4%	-16.8%
O=C(Nc1cccc(S(=O)(=O)N2CCCCC2)c1)c1ccccn1	-18.5%	-26.1%	3.5%	-84.1*	-15.2%	7.0%
COCCNC(=O)/C(C#N)=C/c1c(N2CCN(c3cccc(Cl)c3)CC2)nc2c(C)cccn2c1=O	16.4µM*	23.1µM*	?	?	-0.1%	1.6%
Cc1ccc(-c2csc(NC(=O)CSC3=NCCS3)n2)cc1	?	-28.7%	-12.4%	?	16.4%	?
CC1(C)OC(=O)C(=Cc2ccc(-c3ccc(Cl)c(C(=O)O)c3)o2)C(=O)O1	0.1%	15.2%	5.8%	0.0	-5.9%	-11.8%
N#C/C(=C\c1c(N2CCN(c3ccccc3)CC2)nc2ccccn2c1=O)C(N)=O	-15.7%	-18.9%	9.0%	-7.6	-1.0%	9.4%
Cc1ccc2[nH]c3c(=O)n(CC(=O)N4CCN(C)CC4)ncc3c2c1	0.7%	11.3%	28.6%	1.8	?	0.2%
Brc1ccc(-c2csc(NNC3=NCCCCC3)n2)cc1	?	?	3.0%	-53.0*	?	?
CC(NS(=O)(=O)c1ccccc1)C(c1cccs1)N1CCOCC1 (stereo not drawn)	-2.6%	4.0%	-3.8%	3.5	-5.7%	?
O=c1[nH]c2c(-c3nc(-c4ccc(Cl)cc4)cs3)c(O)cn2c2ccccc12	3.98µM*	2.82µM*	.	.	.	.
Cc1cc(C)cc(C(=O)Nc2ccc(N3CCN(C(=O)c4ccco4)CC3)cc2)c1	?	16.4µM*	?	-51.9*	25.2%	-0.2%
Brc1ccc(-c2csc(N/N=C/c3ccco3)n2)cc1	?	10.3µM*	10.5%	-2.2	11.2%	18.3%
Cc1ccc(CN2CCC2(C)C(=O)NC(C)C)cc1 (stereo not drawn)	?	?	.	14.2	.	.
COc1cc(OC)cc(Oc2ccc(S(=O)(=O)N3CCCCC3)cc2[N+](=O)[O-])c1	?	?	-87.2%	-98.8*	19.5%	?
O=C(Nc1ccc2c(c1)Cc1cc([N+](=O)[O-])ccc1-2)C(F)(F)F	?	6.51µM*	?	-7.9	-0.5%	.
